In PubChem BioAssay (NCI):
Compounds without any hit were thinned out: in the full panel of roughly 83,000, 20% have a hit.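 How to read the values: 0–100, growth inhibition (40 = 60% inhibited); 0, no net growth; -100 to 0, cell death (-40 = 40% of starting cells died; -100 = all dead).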 Values without a mark were called inactive. Active and inactive are the calls of the source. The calls were made as follows: active = growth percent below 10; inactive = the rest.

Tests used:
Assay in all cases: NCI-60 one-dose screen, 48 h (100 = growth as untreated, 0 = no growth, -100 = all killed)
Conditions in all cases: 10 µM unless noted
SR leukemia = system: SR leukemia
RPMI-8226 leukemia = system: RPMI-8226 leukemia
OVCAR-8 ovarian = system: OVCAR-8 ovarian
OVCAR-5 ovarian = system: OVCAR-5 ovarian
OVCAR-4 ovarian = system: OVCAR-4 ovarian
SK-OV-3 ovarian = system: SK-OV-3 ovarian
IGROV1 ovarian = system: IGROV1 ovarian
OVCAR-3 ovarian = system: OVCAR-3 ovarian
HS 578T breast = system: HS 578T breast
NCI/ADR-RES ovarian = system: NCI/ADR-RES ovarian
T-47D breast = system: T-47D breast
BT-549 breast = system: BT-549 breast
MDA-MB-435 melanoma = system: MDA-MB-435 melanoma
MCF7 breast = system: MCF7 breast
HCT-116 colon = system: HCT-116 colon
HCC-2998 colon = system: HCC-2998 colon
KM12 colon = system: KM12 colon
SW-620 colon = system: SW-620 colon

| Structure (SMILES) | growth (SR leukemia) | growth (RPMI-8226 leukemia) | growth (OVCAR-8 ovarian) | growth (OVCAR-5 ovarian) | growth (OVCAR-4 ovarian) | growth (SK-OV-3 ovarian) | growth (IGROV1 ovarian) | growth (OVCAR-3 ovarian) | growth (HS 578T breast) | growth (NCI/ADR-RES ovarian) | growth (T-47D breast) | growth (BT-549 breast) | growth (MDA-MB-435 melanoma) | growth (MCF7 breast) | growth (HCT-116 colon) | growth (HCC-2998 colon) | growth (KM12 colon) | growth (SW-620 colon) |
| --- | --- | --- | --- | --- | --- | --- | --- | --- | --- | --- | --- | --- | --- | --- | --- | --- | --- | --- |
| COc1cc(/C=C/c2cc(/C=C/c3ccc(O)c(OC)c3)n(C(=O)Nc3ccc(C)cc3C)n2)ccc1O | -2.07% (active) | -16.7% (active) | -34.7% (active) | -4.24% (active) | 7.87% (active) | -63.6% (active) | -1.75% (active) | -37.3% (active) | -15% (active) | 7.64% (active) | -22.5% (active) | -33.8% (active) | -40.9% (active) | -3.78% (active) | 1.48% (active) | 4.28% (active) | -9.35% (active) | – |
| CCOC(=O)/C(=C/c1ccc([N+](=O)[O-])cc1)C(=O)c1ccccc1 | 4.07% (active) | -13% (active) | 41.5% | 41.7% | 76% | 102% | 42.5% | 58.4% | 33.2% | 25.7% | 41.9% | 6.8% (active) | 28.1% | 22.7% | -8.58% (active) | 47.7% | 29.5% | – |
| O=C1CCc2c(sc3[nH]c(=S)n(-c4cc(C(F)(F)F)cc(C(F)(F)F)c4)c(=O)c23)C1 | 13.4% | -23.7% (active) | 1.35% (active) | -24.4% (active) | 4.84% (active) | -18.7% (active) | – | -13.3% (active) | -6.29% (active) | -13.4% (active) | -34.6% (active) | 3.75% (active) | 7.15% (active) | 0.882% (active) | 3.29% (active) | -49.1% (active) | -70.2% (active) | – |
| CC(C)(C)n1cc(-c2ccnc(NCCNS(=O)(=O)c3ccc(C(F)(F)F)cc3)c2)c(-c2ccccc2)n1 | 35.9% | 81.1% | 89.2% | 108% | 84.8% | 97.8% | – | 94.5% | 99.6% | 91.5% | 62.5% | 93.7% | 100% | 63% | 58.9% | 111% | 96.7% | 99.2% |
| Cc1[nH]c(C2CC(c3ccc(C(F)(F)F)c(F)c3)=NN2C)c(C)c1C(=O)NCC(F)(F)F (stereo not drawn) | 92.9% | 92.4% | 94.8% | 98.4% | 90.9% | 105% | – | 107% | 95.9% | 98.8% | 93.9% | 107% | 100% | 80.7% | 101% | 105% | 97.8% | 103% |
| CC(CN)[C@@H]1CC[C@]2(CO)CC[C@]3(C)[C@H](CC[C@@H]4[C@@]5(C)CCC(NCCO)C(C)(C)[C@@H]5CC[C@]43C)[C@@H]12 (stereo partly drawn) | -21.5% (active) | 0.0868% (active) | 75.8% | 84.2% | 77.3% | 100% | – | 53.1% | 58.7% | 91.1% | 77.5% | 64.7% | 31% | 3.04% (active) | 6.92% (active) | -26.8% (active) | 32.6% | -60.9% (active) |
| Cc1ccc(NC(=O)c2ccc(Nc3ncnc4c3cnn4-c3cccc(F)c3)cc2)cc1 | 92.7% | 90.2% | 97.6% | 99.6% | 98.9% | 109% | – | 106% | 96.6% | 98.8% | 92.6% | 99.7% | 100% | 96.5% | 101% | 107% | 102% | 101% |
| Cc1ccc(C(=O)Nc2ccc(CN3CCN(C)CC3)c(C(F)(F)F)c2)cc1C#Cc1cnc(N)c2ccccc12 | -8.12% (active) | -39.6% (active) | -42.1% (active) | 2.98% (active) | -52% (active) | -1.39% (active) | – | -57.7% (active) | -28.1% (active) | -32.8% (active) | 30.5% | 51.3% | -97% (active) | -81.5% (active) | -90.5% (active) | -83.5% (active) | -83.1% (active) | -88.4% (active) |
| CCCCCCC/C=N/NC(=O)c1ccc(-n2cc(-c3ccccc3)nn2)cc1 | 79.4% | 94.3% | 95.6% | 89.9% | 93.1% | 87.8% | – | 102% | 91.3% | 86.9% | 95.4% | 82.1% | 90.8% | 85.9% | 97.5% | – | 86.8% | 95.6% |
| Cc1nn(C)c2ncnc(Nc3ccccc3Br)c12 | 84.8% | 95.2% | 106% | 99.6% | 109% | 99% | – | 108% | 101% | 107% | 94.8% | 108% | 106% | 95.6% | 110% | – | 108% | 106% |
| NCCCCCNc1noc(Cc2c[nH]c3cc(Br)ccc23)n1 | 10.5% | 4.37% (active) | 28.4% | 58.1% | 46.8% | -1.93% (active) | – | -50.2% (active) | 19.8% | -13.6% (active) | 25.9% | 44.9% | -37% (active) | 21.8% | 23% | 64% | 23.9% | 18.6% |
| CC(=O)c1ccc(Nc2nccc(-c3ccc(Cl)cc3)n2)cc1 | 58.3% | 93.6% | 91.7% | 91.6% | 105% | 108% | 103% | 109% | 95% | 96.1% | 80.2% | 100% | 104% | 76.8% | – | – | 94.7% | – |
| CC(C)c1nc(N(C)S(C)(=O)=O)nc(-c2ccc(F)cc2)c1/C=C/C(=O)C[C@@H](O)CC(=O)O | 105% | 107% | 94.2% | 106% | 113% | 102% | – | 111% | 102% | 107% | 101% | 94.2% | 103% | 97.2% | 91.1% | 98.2% | 97.1% | 108% |
| O=C(Cn1cc(CSc2nc3ccccc3o2)nn1)Nc1ccc([N+](=O)[O-])cc1 | 101% | 97.3% | 107% | 100% | 96.9% | 76.6% | – | 103% | 95.3% | 97.4% | 87.9% | 96.7% | 99.1% | 96.8% | – | 110% | 94.8% | 102% |
| N#CC1=C(N)Oc2c(ccc3ccccc23)C1c1cc2ccccc2n2nnnc12 (stereo not drawn) | 3.88% (active) | -8.74% (active) | 26.6% | 39.4% | 65% | 12.5% | – | -20.7% (active) | 17.7% | 0.93% (active) | 25% | 16.2% | -27.7% (active) | 9.81% (active) | -5.37% (active) | – | 18.1% | 9.58% (active) |
| CCOc1ccc(-c2cc(C3(S(=O)(=O)c4ccc(C)cc4)CC=CC3)on2)cc1 | 69.1% | 62.4% | 90.4% | 101% | 74.3% | 91% | – | 92% | 96.4% | 71% | 64.4% | 94.8% | 95.1% | 95.9% | 82.3% | 97.1% | 94.4% | 89.4% |
| O=c1c(Cc2ccc(F)cc2)cc(-c2ccccc2)nn1C/C(=N/O)c1ccccc1 | 30.3% | 25.6% | 43.7% | 66.9% | 41.5% | 74.7% | – | 49.5% | 73.8% | 34.7% | 11.8% | 48.4% | 48.8% | 26.2% | 35.1% | 61.3% | 34.7% | 58.7% |
| c1ccc(-c2nc(N3CCNCC3)c3oc(-c4ccccc4)nc3n2)cc1 | -1.84% (active) | -32.6% (active) | -25.1% (active) | -82% (active) | -88.2% (active) | -46% (active) | – | -53.4% (active) | -60.7% (active) | -48.8% (active) | -41.9% (active) | 106% | -93.9% (active) | -62.3% (active) | – | -87.5% (active) | -75.4% (active) | -77.7% (active) |
